In PubChem BioAssay (EPA / NIEHS):
Inconclusive results are not listed. Active and inactive are the calls of the source. Rule for the calls: active = hit-call score of the fitted dose curve at least 0.9, where 1 is the maximum; inconclusive = response in the unintended direction; inactive = score below 0.9.

Assays:
[1] = target: mouse Cholecystokinin, CCK2 Receptor (CCKB), Cckbr (gene 12426) (UniProt P56481); experiment: NVS_GPCR_mCKKBCentral: NovaScreen (NVS) G Protein-Coupled Receptor Assay for mouse Cholecystokinin, CCK2 Receptor (CCKB) (AID 2283293)
In short: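 Radioligand displacement binding on mouse forebrain membranes, 2 h exposure, filter-based scintillation counting. Primary screen in duplicate at 25 uM; actives (e.g. ≥30% inhibition) retested in concentration-response up to 50 uM; loss of binding signal relative to DMSO.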

[2] = target: guinea pig Serotonin, 5-Hydroxytryptamine Receptor 4 (5HT4), HTR4 (gene 100135548) (UniProt O70528); experiment: NVS_GPCR_g5HT4: NovaScreen (NVS) G Protein-Coupled Receptor Assay for guinea pig Serotonin, 5-Hydroxytryptamine Receptor 4 (5HT4) (AID 2283294)
In short: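 Guinea pig striatal membranes; radioligand competitive displacement, filtration and scintillation counting after 1 h. Primary screen in duplicate at 25 uM; actives then tested in concentration series; loss of binding signal fitted relative to DMSO.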

[3] = tested on: rat Adrenergic, Alpha 1B Receptor (Adra1B), gene 24173; experiment: NVS_GPCR_rAdra1B: NovaScreen (NVS) G Protein-Coupled Receptor Assay for rat Adrenergic, Alpha 1B Receptor (Adra1B) (AID 2283297)
In short: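 Rat liver membranes, radioligand displacement with filter-based scintillation detection, 1 h incubation. Primary screen in duplicate at 25 uM; actives retested in concentration series; activity relative to DMSO.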

[4] = target: rat Adrenergic Receptor, Beta (Adrb), Non-selective Binding, Adrb1 (gene 24925) (UniProt P18090); experiment: NVS_GPCR_rAdrb_NonSelective: NovaScreen (NVS) G Protein-Coupled Receptor Assay for rat Adrenergic Receptor, Beta (Adrb), Non-selective Binding (AID 2283298)
In short: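 Non-selective beta-adrenergic radioligand binding in rat cortical membranes, 1 h incubation, filter-based scintillation read-out. Primary screen 25 uM in duplicate; hits retested in concentration-response up to 50 uM, DMSO baseline.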

[5] = target: rat Adrenergic Receptor, Alpha 2 (Adra2), Non-selective Binding, Adra2a (gene 25083) (UniProt P22909); experiment: NVS_GPCR_rAdra2_NonSelective: NovaScreen (NVS) G Protein-Coupled Receptor Assay for rat Adrenergic Receptor, Alpha 2 (Adra2), Non-selective Binding (AID 2283299)
In short: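 Rat cortical membranes, radioligand competitive displacement read by filter-based scintillation counting 1.25 hours after dosing. Primary screen in duplicate at 25 uM; actives followed up in concentration series.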

[6] = target: rat Serotonin, 5-Hydroxytryptamine Receptor (5HT), Non-Selective Binding, Htr1a (gene 24473) (UniProt P19327); experiment: NVS_GPCR_r5HT_NonSelective: NovaScreen (NVS) G Protein-Coupled Receptor Assay for rat Serotonin, 5-Hydroxytryptamine Receptor (5HT), Non-Selective Binding (AID 2283295)
In short: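 Radioligand displacement on rat cortical membranes, 1 h incubation, filter-based scintillation counting. Primary duplicates at 25 uM, actives retested in concentration series; loss of signal fitted against DMSO as baseline.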

[7] = target: rat Corticotropin Releasing Factor Receptor (CRF), Crhr1 (gene 58959) (UniProt P35353); experiment: NVS_GPCR_rCRF: NovaScreen (NVS) G Protein-Coupled Receptor Assay for rat Corticotropin Releasing Factor Receptor (CRF) (AID 2283300)
In short: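 Rat cortical membranes used as receptor source in a radioligand competitive displacement binding assay; scintillation read 2 h after dosing. Primary screen run in duplicate at 25 uM; loss of signal versus DMSO baseline indicates binding.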

[8] = target: rat Gamma-Aminobutyric Acid Type B Receptor (GABBR), Gabbr1 (gene 81657) (UniProt Q9Z0U4); experiment: NVS_GPCR_rGABBR: NovaScreen (NVS) G Protein-Coupled Receptor Assay for rat Gamma-Aminobutyric Acid Type B Receptor (GABBR) (AID 2283301)
In short: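 Radioligand displacement on rat cortical membranes, 1 h, filter-based scintillation counting. Primary screen at 25 uM in duplicate; compounds passing threshold re-tested in concentration-response up to 50 uM; loss of binding fitted against DMSO.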

[9] = target: guinea pig Bradykinin Receptor B2 (BK2), BDKRB2 (gene 100135486) (UniProt O70526); experiment: NVS_GPCR_gBK2: NovaScreen (NVS) G Protein-Coupled Receptor Assay for guinea pig Bradykinin Receptor B2 (BK2) (AID 2283292)
In short: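 Radioligand displacement on guinea pig ileum membranes for 1 h, read by filter-based scintillation counting; loss of signal relative to DMSO. Compounds were screened in duplicate at 25 uM, and those passing the threshold were retested in concentration-response up to 50 uM.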

[10] = target: rat Adrenergic, Alpha 1A Receptor (Adra1A), Adra1a (gene 29412) (UniProt P43140); experiment: NVS_GPCR_rAdra1A: NovaScreen (NVS) G Protein-Coupled Receptor Assay for rat Adrenergic, Alpha 1A Receptor (Adra1A) (AID 2283296)
In short: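 Rat cortical membranes pretreated with chlorethyl clonidine; competitive radioligand displacement, 1 h. Filter-based scintillation counting. Primary screen in duplicate at 25 uM, actives followed in concentration series.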

mouse Cholecystokinin, CCK2 Receptor (CCKB), Cckbr (gene 12426), sequence (P56481 whole entry, looked up): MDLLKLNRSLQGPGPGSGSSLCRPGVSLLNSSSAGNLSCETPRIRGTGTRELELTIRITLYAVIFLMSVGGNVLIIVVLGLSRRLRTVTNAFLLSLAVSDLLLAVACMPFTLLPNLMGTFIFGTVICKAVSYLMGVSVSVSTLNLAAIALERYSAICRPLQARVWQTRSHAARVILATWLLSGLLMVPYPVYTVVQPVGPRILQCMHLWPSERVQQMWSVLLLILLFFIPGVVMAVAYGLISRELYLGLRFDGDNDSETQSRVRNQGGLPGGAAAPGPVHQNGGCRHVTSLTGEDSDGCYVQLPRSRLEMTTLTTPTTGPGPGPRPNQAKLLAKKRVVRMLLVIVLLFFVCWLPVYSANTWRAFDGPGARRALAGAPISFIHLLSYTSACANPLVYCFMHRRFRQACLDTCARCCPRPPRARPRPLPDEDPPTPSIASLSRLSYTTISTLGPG
rat Serotonin, 5-Hydroxytryptamine Receptor (5HT), Non-Selective Binding, Htr1a (gene 24473), sequence (P19327 whole entry, looked up): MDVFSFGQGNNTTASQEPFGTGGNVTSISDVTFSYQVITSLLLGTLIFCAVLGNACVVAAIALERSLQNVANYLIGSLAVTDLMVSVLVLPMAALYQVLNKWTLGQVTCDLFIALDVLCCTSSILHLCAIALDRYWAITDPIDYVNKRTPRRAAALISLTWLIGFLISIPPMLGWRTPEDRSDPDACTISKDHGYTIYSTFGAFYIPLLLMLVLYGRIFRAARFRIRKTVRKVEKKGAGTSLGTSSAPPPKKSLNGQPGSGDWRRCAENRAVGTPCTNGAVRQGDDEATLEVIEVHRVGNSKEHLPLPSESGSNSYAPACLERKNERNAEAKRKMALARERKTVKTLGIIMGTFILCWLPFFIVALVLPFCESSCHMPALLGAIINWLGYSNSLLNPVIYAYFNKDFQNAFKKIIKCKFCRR
rat Corticotropin Releasing Factor Receptor (CRF), Crhr1 (gene 58959), sequence (P35353 whole entry, looked up): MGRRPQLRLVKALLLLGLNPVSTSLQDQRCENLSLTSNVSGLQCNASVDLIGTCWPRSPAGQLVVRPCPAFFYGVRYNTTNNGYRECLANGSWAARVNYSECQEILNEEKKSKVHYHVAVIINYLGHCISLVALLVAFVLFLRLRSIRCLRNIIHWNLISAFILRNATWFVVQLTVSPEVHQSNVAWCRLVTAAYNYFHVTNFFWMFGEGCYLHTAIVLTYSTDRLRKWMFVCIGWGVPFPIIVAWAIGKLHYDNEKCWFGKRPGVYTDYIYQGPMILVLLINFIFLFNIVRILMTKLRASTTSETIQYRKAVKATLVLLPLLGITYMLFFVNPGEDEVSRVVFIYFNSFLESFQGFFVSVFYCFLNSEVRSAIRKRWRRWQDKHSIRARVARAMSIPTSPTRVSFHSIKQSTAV
guinea pig Serotonin, 5-Hydroxytryptamine Receptor 4 (5HT4), HTR4 (gene 100135548), sequence (O70528 whole entry, looked up): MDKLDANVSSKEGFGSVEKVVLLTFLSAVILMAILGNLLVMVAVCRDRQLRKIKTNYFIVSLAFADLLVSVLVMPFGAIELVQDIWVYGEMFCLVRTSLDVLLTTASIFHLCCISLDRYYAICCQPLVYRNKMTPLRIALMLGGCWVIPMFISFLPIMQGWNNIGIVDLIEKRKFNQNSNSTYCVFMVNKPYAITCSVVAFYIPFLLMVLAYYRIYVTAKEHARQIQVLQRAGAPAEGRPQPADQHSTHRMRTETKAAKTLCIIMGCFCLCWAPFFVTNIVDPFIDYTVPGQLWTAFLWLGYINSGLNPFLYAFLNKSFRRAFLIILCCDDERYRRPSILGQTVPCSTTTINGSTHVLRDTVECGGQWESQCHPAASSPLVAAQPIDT
rat Adrenergic Receptor, Alpha 2 (Adra2), Non-selective Binding, Adra2a (gene 25083), sequence (P22909 whole entry, looked up): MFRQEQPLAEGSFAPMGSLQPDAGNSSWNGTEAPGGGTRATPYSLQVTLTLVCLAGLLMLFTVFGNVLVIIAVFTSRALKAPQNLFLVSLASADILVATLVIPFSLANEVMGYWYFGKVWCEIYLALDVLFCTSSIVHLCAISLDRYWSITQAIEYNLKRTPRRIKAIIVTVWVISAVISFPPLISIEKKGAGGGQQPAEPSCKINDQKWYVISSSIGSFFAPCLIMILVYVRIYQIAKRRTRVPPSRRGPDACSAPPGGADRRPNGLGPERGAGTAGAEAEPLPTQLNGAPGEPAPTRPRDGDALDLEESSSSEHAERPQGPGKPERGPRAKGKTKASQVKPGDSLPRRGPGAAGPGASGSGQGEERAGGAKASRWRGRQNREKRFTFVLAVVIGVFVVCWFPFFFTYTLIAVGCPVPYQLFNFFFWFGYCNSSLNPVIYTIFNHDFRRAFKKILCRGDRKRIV
rat Adrenergic Receptor, Beta (Adrb), Non-selective Binding, Adrb1 (gene 24925), sequence (P18090 whole entry, looked up): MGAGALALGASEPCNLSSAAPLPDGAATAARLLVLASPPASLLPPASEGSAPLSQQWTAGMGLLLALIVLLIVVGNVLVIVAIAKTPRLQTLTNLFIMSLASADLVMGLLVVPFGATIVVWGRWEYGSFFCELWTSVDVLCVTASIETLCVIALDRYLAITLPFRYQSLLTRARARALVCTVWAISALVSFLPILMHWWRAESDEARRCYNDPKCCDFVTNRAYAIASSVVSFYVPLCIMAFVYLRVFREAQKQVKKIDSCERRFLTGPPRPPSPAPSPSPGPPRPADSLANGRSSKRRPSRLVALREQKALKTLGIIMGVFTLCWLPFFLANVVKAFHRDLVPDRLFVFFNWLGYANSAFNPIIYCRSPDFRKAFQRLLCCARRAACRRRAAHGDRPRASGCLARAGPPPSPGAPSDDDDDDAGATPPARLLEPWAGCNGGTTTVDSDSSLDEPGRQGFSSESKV
rat Adrenergic, Alpha 1A Receptor (Adra1A), Adra1a (gene 29412), sequence (P43140 whole entry, looked up): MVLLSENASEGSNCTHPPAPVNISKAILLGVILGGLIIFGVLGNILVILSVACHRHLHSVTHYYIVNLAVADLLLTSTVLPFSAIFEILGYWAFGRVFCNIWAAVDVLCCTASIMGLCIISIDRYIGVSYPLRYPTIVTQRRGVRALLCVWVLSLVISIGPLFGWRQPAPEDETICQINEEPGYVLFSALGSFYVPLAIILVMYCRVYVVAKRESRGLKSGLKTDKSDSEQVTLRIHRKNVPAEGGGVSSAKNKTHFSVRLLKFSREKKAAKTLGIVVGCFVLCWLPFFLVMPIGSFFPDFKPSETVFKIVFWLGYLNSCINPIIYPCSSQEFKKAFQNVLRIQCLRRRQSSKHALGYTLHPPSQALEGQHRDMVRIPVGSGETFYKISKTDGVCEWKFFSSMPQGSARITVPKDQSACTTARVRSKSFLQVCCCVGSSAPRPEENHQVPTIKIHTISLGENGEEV
rat Gamma-Aminobutyric Acid Type B Receptor (GABBR), Gabbr1 (gene 81657), sequence (Q9Z0U4 whole entry, looked up): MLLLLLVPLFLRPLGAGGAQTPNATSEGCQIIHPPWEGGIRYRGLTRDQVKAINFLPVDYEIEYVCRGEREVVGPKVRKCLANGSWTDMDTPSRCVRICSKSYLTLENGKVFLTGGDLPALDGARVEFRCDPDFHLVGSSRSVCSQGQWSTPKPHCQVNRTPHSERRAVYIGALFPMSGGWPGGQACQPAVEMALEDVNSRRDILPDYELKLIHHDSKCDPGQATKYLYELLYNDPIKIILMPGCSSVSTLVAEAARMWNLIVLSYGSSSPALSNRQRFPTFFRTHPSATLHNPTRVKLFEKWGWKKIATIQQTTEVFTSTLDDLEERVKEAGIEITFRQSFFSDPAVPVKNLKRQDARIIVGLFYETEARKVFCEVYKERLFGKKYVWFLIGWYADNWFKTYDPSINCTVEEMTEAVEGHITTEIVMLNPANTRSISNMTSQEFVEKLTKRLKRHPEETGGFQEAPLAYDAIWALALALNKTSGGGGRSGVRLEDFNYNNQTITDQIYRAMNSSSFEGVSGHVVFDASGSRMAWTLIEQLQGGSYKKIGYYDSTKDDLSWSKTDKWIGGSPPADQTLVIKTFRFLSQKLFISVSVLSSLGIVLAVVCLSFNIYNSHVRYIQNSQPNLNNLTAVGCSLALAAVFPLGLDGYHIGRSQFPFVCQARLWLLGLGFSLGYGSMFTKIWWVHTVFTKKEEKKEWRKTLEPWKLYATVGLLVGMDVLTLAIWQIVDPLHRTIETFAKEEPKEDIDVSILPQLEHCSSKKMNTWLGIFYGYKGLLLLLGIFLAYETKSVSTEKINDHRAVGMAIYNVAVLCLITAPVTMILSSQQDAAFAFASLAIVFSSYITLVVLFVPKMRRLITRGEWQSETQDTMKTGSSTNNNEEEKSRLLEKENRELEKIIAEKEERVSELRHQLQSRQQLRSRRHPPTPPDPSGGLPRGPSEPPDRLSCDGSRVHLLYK
guinea pig Bradykinin Receptor B2 (BK2), BDKRB2 (gene 100135486), sequence (O70526 whole entry, looked up): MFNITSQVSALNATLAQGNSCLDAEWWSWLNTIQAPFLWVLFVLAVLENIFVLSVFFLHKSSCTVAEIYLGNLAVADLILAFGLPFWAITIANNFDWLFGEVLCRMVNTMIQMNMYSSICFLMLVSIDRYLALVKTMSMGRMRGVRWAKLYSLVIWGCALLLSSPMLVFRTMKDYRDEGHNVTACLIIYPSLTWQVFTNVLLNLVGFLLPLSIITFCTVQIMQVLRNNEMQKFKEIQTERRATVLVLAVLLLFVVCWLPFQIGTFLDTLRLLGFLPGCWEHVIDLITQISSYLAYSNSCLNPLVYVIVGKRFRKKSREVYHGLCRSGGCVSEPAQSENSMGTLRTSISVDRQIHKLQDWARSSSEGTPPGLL

In the case of `CC[C@H](C)[C@H]1O[C@]2(C=C[C@@H]1C)C[C@@H]1C[C@@H](C/C=C(\C)[C@@H](O[C@H]3C[C@H](OC)[C@@H](O[C@H]4C[C@H](OC)[C@@H](NC)[C@H](C)O4)[C@H](C)O3)[C@@H](C)/C=C/C=C3\CO[C@@H]4[C@H](O)C(C)=C[C@@H](C(=O)O1)[C@]34O)O2`, the AC50 [1] is reported as 15.4 µM (active), the AC50 [2] is reported as 21.4 µM (active) and the AC50 [3] is reported as 33.1 µM (active). For the same compound, the outcome [4] was “inactive” and the AC50 [5] was 11.5 µM (active).

For `COc1cc(OC)nc(Sc2cccc(Cl)c2C(=O)O)n1`, the outcome [6] was “inactive”.

For `Nc1c(Cl)cc([N+](=O)[O-])cc1Cl`, the outcome [7] was “inactive”.

`CCCOCC(=Nc1ccc(Cl)cc1C(F)(F)F)n1ccnc1` was tested, and the outcome [2] was “inactive”.

In the case of `COP(=O)(NC(C)=O)SC` (stereo not drawn), the outcome [8] is reported as “inactive”.

For `CCOC(=O)COc1cc(-c2nn(C)c(OC(F)F)c2Cl)c(F)cc1Cl`, the outcome [6] was “inactive”.

With `FC(F)C(F)(F)OCC(Cn1cncn1)c1ccc(Cl)cc1Cl` (stereo not drawn) the AC50 [1] was 10.3 µM (active) and the outcome [4] was “inactive”.

For `CCOP(=S)(Oc1cnc(C(C)(C)C)nc1)OC(C)C` (stereo not drawn), the outcome [5] was “inactive”.

With `CC(C)[C@H](C(=O)O[C@H](C#N)c1cccc(Oc2ccccc2)c1)c1ccc(Cl)cc1` the outcome [2] was “inactive” and the outcome [5] was “inactive”.

`Cc1cc(C2CC2)nc(Nc2ccccc2)n1` was tested, and the outcome [7] was “inactive” and the outcome [8] was “inactive”.

`S=C1NCCN1` was tested, and the outcome [9] was “inactive” and the outcome [5] was “inactive”.

In the case of `C[Si](Cn1cncn1)(c1ccc(F)cc1)c1ccc(F)cc1`, the AC50 [10] is reported as 16.9 µM (active) and the AC50 [3] is reported as 19.1 µM (active).

With `CCCCSP(=O)(SCCCC)SCCCC` the outcome [1] was “inactive”.

`CSC1=N[C@@](C)(c2ccccc2)C(=O)N1Nc1ccccc1` was tested, and the outcome [10] was “inactive”.

In the case of `CCC(=O)Nc1ccc(Cl)c(Cl)c1`, the AC50 [2] is reported as 9.91 µM (active) and the AC50 [6] is reported as 34.6 µM (active).

For `C#CC(C)(C)NC(=O)c1cc(Cl)cc(Cl)c1`, the outcome [7] was “inactive”.

In the case of `CSc1nc(NC(C)C)nc(NC(C)C)n1`, the outcome [2] is reported as “inactive”.

In the case of `CC(C)=CC1C(C(=O)OCN2C(=O)C3=C(CCCC3)C2=O)C1(C)C` (stereo not drawn), the outcome [7] is reported as “inactive”.
